Source: PubChem BioAssay (EPA / NIEHS)
The source made the active and inactive calls. How the source made its calls: active means hit-call score of the fitted dose curve at least 0.9, where 1 is the maximum; inactive means score below 0.9.

What was measured:
[1] = ATG_GRE_CIS: Attagene CIS-FACTORIAL HepG2 Assay for human Glucocorticoid Response Elements (GRE) (AID 2282947); details: HepG2 GRE cis-reporter, Attagene multiplex mRNA; actives raise or lower the signal
Procedure, shortened: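 Assay uses human hepatoma HepG2 cells transfected with cis-promoter reporter units, exposed 24 h. mRNA from reporters detected by RT-PCR plus capillary electrophoresis; DMSO serves as negative control and baseline.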

[2] = ATG_ISRE_CIS: Attagene CIS-FACTORIAL HepG2 Assay for human Interferon Regulatory Factor 1 (IRF1) binding to an Interferon-Stimulated Response Element (ISRE) (AID 2282948); details: HepG2 ISRE cis-reporter (Attagene), mRNA transcription readout; actives raise or lower the signal
Procedure, shortened: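 Quantitation relies on labelled RT-PCR fragments separated by capillary electrophoresis. Human HepG2 cells bearing cis-promoter reporter constructs were treated 24 h; DMSO served as baseline for bidirectional fitting.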

[3] = ATG_M_32_CIS: Attagene CIS-FACTORIAL HepG2 Assay for M32 Transcription Factor (Internal Marker) (AID 2282949); details: HepG2 Attagene cis-factorial M32 reporter, mRNA; actives raise or lower the signal;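 further: background control marker of the multiplexed CIS panel rather than a real target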
Procedure, shortened: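 Internal background marker read-out: RT-PCR/capillary electrophoresis fluorescence of reporter transcripts from transiently transfected HepG2 cells after 24 h chemical exposure. Activity fitted bidirectionally relative to DMSO negative control.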

[4] = ATG_M_06_CIS: Attagene CIS-FACTORIAL HepG2 Assay for M06 Transcription Factor (Internal Marker) (AID 2282950); details: HepG2 Attagene CIS-FACTORIAL M06 internal marker reporter; actives raise or lower the signal
Procedure, shortened: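 Measured 24 h post-dosing in transiently transfected HepG2 cells, this internal-marker endpoint reports reporter mRNA via RT-PCR with fluorescent primer extension and capillary electrophoresis. DMSO served as negative control and baseline for bidirectional fitting.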

[5] = molecular target: Hypoxia-inducible factor 1-alpha (Homo sapiens) (UniProt Q16665); test: ATG_HIF1a_CIS: Attagene CIS-FACTORIAL HepG2 Assay for human Hypoxia Inducible Factor 1 (HIF1A) (AID 2282951); details: HepG2 Attagene cis-factorial HIF1a reporter transcription; actives raise or lower the signal
Chain of Hypoxia-inducible factor 1-alpha (Homo sapiens) (Q16665 whole entry, looked up): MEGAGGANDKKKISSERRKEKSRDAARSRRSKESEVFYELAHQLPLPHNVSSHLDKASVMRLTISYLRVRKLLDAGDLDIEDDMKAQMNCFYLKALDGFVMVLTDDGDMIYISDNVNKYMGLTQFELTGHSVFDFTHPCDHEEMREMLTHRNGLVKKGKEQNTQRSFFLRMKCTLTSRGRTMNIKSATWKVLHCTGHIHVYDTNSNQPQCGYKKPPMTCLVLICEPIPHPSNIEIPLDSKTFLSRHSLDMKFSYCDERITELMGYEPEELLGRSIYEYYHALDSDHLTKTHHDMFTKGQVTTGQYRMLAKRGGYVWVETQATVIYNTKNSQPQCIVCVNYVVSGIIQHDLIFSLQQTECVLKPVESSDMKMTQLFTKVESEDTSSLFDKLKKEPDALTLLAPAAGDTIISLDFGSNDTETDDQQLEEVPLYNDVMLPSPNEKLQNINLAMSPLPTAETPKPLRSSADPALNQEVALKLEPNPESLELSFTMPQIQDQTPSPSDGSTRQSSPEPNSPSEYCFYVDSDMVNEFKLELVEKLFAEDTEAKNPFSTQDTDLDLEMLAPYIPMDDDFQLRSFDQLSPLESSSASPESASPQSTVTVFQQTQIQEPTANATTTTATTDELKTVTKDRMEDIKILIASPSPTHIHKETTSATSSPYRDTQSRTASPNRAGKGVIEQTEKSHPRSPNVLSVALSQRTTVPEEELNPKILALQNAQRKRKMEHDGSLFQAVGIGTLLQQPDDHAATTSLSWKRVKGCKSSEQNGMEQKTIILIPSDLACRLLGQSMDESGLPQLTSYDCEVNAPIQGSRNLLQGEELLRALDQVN
Procedure, shortened: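 In this multiplexed cell assay, HepG2 cells bearing transfected cis reporters are dosed for 24 h and reporter mRNA is read by RT-PCR plus capillary electrophoresis; signal increases and decreases are both scored against DMSO.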

[6] = molecular target: Hepatocyte nuclear factor 6 (Homo sapiens) (UniProt Q9UBC0); test: ATG_HNF6_CIS: Attagene CIS-FACTORIAL HepG2 Assay for human Hepatocyte Nuclear Factor 6 (HNF6) (AID 2282952); details: HepG2 Attagene cis-factorial HNF6 reporter transcription; actives raise or lower the signal
Chain of Hepatocyte nuclear factor 6 (Homo sapiens) (Q9UBC0 whole entry, looked up, the tested form may be a part): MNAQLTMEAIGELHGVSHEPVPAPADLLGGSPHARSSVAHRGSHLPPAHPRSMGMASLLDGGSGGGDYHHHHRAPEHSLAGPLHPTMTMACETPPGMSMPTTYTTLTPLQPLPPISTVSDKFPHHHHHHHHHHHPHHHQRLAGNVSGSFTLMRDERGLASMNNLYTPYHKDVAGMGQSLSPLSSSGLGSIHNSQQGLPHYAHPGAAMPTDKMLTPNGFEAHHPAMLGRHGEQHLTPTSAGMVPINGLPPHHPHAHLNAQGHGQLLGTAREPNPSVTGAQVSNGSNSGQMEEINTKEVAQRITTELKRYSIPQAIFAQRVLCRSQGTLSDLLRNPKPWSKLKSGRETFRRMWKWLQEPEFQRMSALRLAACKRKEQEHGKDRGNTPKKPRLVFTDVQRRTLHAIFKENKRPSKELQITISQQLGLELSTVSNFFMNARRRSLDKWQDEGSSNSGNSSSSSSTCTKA
Procedure, shortened: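 HepG2 cells transiently transfected with cis-element-driven multiplexed reporter units measuring endogenous transcription factor activity. After 24 h exposure, reporter mRNA quantified by RT-PCR, FAM-labelled fragments and capillary electrophoresis; bidirectional fitting versus DMSO.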

[7] = molecular target: Heat shock factor protein 1 (Homo sapiens) (UniProt Q00613); test: ATG_HSE_CIS: Attagene CIS-FACTORIAL HepG2 Assay for human Heat Shock Transcription Factor 1 (HSE) (AID 2282953); details: HepG2 HSE cis-reporter, Attagene RNA transcription; actives raise or lower the signal
Chain of Heat shock factor protein 1 (Homo sapiens) (Q00613 whole entry, looked up): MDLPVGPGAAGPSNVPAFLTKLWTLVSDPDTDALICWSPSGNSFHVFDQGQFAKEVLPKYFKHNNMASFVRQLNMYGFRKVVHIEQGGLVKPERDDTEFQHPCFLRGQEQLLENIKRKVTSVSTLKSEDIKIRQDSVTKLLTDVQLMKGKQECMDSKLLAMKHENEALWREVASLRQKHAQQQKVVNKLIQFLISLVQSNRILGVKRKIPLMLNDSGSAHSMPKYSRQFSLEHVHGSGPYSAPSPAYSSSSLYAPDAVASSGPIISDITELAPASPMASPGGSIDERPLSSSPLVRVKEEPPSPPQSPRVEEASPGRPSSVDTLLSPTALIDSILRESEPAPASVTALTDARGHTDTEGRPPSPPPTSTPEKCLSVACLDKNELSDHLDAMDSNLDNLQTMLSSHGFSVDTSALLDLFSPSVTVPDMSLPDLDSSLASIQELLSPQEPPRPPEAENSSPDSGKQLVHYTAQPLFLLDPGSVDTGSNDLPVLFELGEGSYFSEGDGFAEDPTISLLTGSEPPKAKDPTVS
Procedure, shortened: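 Reporter mRNA induction in HepG2 is measured 24 h after dosing, using transiently transfected multiplexed cis-regulated reporter units. Signal comes from capillary electrophoresis of labelled RT-PCR products, with DMSO as negative control.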

[8] = molecular target: Paired box protein Pax-6 (Homo sapiens) (UniProt P26367); test: ATG_Pax6_CIS: Attagene CIS-FACTORIAL HepG2 Assay for human Paired Box 6 (PAX6) (AID 2282956); details: HepG2 CIS-FACTORIAL PAX6 reporter transcription, RNA readout; actives raise or lower the signal
Chain of Paired box protein Pax-6 (Homo sapiens) (P26367 whole entry, looked up): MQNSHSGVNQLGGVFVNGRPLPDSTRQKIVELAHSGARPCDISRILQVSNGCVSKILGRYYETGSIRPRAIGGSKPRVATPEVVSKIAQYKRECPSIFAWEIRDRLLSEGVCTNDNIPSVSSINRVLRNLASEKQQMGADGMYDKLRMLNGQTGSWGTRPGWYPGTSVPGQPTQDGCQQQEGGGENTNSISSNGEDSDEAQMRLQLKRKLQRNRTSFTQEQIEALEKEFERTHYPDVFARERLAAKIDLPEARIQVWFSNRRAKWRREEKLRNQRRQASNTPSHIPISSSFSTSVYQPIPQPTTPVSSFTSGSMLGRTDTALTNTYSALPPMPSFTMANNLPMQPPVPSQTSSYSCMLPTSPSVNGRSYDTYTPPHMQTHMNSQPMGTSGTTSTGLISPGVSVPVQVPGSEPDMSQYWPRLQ
Procedure, shortened: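 After twenty-four hours of chemical exposure, transfected HepG2 cells are harvested for RNA. Cis-promoter reporter transcripts are amplified, fluorescently labelled and sized by capillary electrophoresis, with gain and loss of signal scored against DMSO.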

[9] = ATG_PXRE_CIS: Attagene CIS-FACTORIAL HepG2 Assay for human Pregnane X Receptor Element (PXRE) (AID 2282957); details: HepG2 Attagene CIS-FACTORIAL PXRE reporter, mRNA; actives raise or lower the signal
Procedure, shortened: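 HepG2 cells transiently transfected with cis-element-driven multiplexed reporter units; after 24 h chemical exposure, reporter mRNA measured by RT-PCR, 6-FAM labelling, HpaI digestion and capillary electrophoresis. Bidirectional fitting relative to DMSO.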

[10] = ATG_PPRE_CIS: Attagene CIS-FACTORIAL HepG2 Assay for human Peroxisome Proliferator-activated Response Element (PPRE) (AID 2282958); details: HepG2 PPRE cis-element reporter, Attagene transcription factor profiling; actives raise or lower the signal
Procedure, shortened: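 Multiplexed reporter transcription units under cis-regulatory promoters were transfected into HepG2 cells to capture endogenous factor activity. A 24 h incubation preceded RNA isolation and fluorescent RT-PCR fragment analysis.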

[11] = ATG_RORE_CIS: Attagene CIS-FACTORIAL HepG2 Assay for human RAR-related Orphan Receptor Element (RORE) (AID 2282959); details: HepG2 Attagene cis-factorial RORE reporter, mRNA; actives raise or lower the signal
Procedure, shortened: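 Fluorescence intensity of reporter-specific cDNA fragments, separated by capillary electrophoresis, gives the signal. Source: HepG2 liver cells transiently transfected with cis-element reporters and exposed 24 h; DMSO-normalized bidirectional fit.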

[12] = molecular target: Transcription factor Sp1 (Homo sapiens) (UniProt P08047); test: ATG_Sp1_CIS: Attagene CIS-FACTORIAL HepG2 Assay for human Specificity Protein 1 (Sp1) (AID 2282961); details: HepG2 Sp1 cis-reporter transcription, actives raise or lower the signal
Chain of Transcription factor Sp1 (Homo sapiens) (P08047 whole entry, looked up): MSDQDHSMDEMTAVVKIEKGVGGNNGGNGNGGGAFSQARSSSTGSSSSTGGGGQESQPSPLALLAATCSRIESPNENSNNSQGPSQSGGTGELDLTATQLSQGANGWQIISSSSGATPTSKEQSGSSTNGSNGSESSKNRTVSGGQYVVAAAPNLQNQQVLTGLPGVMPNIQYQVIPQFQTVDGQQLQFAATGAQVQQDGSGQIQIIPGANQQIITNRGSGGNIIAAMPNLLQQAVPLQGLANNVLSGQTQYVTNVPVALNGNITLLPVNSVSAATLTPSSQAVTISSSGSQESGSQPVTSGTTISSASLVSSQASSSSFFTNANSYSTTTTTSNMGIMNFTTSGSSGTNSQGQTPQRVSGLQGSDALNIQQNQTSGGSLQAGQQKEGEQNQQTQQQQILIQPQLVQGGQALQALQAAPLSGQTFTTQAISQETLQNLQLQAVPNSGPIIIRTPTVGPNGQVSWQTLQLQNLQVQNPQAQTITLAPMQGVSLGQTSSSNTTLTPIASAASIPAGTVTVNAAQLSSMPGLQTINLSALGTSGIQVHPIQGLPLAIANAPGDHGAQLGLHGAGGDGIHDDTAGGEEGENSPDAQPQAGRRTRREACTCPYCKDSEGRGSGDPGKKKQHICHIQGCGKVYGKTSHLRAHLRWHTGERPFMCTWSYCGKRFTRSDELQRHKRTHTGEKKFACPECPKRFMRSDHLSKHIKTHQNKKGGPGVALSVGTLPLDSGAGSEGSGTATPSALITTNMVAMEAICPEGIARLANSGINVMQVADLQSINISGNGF
Procedure, shortened: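 Sp1-driven reporter mRNA, read as capillary electrophoresis fluorescence after RT-PCR, in transiently transfected HepG2 cells dosed for 24 h; signal change in either direction relative to DMSO.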

[13] = ATG_SREBP_CIS: Attagene CIS-FACTORIAL HepG2 Assay for human Sterol Regulatory Element Binding (SREBP) (AID 2282962); details: HepG2 Attagene cis-factorial SREBP reporter, mRNA; actives raise or lower the signal
Procedure, shortened: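 Twenty-four hours after chemical dosing of transfected HepG2 cultures, reporter RNA was converted to cDNA, amplified, end-labelled with 6-FAM and resolved by capillary electrophoresis. Responses were fitted relative to DMSO.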

[14] = molecular target: Signal transducer and activator of transcription 3 (Homo sapiens) (UniProt P40763); test: ATG_STAT3_CIS: Attagene CIS-FACTORIAL HepG2 Assay for human Signal Transducer and Activator of Transcription 3 (STAT3) (AID 2282963); details: HepG2, Attagene cis-factorial STAT3 reporter transcription; actives raise or lower the signal
Chain of Signal transducer and activator of transcription 3 (Homo sapiens) (P40763 whole entry, looked up): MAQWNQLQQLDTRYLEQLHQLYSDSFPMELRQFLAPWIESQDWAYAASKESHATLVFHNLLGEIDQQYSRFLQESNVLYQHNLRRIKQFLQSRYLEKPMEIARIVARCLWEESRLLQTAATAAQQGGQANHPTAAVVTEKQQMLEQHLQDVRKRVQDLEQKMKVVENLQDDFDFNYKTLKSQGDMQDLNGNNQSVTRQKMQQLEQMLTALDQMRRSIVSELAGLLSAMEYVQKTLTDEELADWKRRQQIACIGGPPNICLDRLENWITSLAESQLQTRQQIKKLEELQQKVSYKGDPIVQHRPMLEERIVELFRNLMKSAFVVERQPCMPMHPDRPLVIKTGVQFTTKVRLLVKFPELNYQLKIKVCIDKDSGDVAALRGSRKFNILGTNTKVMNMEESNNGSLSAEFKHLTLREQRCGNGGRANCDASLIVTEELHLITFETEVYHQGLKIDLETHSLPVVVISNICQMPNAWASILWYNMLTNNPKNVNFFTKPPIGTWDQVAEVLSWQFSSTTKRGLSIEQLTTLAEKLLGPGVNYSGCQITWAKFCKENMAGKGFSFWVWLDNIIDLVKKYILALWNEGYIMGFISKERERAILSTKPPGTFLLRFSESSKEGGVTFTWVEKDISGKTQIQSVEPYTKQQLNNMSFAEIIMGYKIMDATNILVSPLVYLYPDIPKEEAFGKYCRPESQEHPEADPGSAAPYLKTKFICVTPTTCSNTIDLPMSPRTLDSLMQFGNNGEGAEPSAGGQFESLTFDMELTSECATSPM
Procedure, shortened: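 After a 24 h compound incubation, total RNA from MRTU-transfected HepG2 cells was converted to cDNA and reporter sequences PCR-amplified, labelled and profiled by capillary electrophoresis. Gain and loss of signal were referenced to DMSO.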

[15] = ATG_TA_CIS: Attagene CIS-FACTORIAL HepG2 Assay for human TA Basal Promoter (AID 2282964); details: HepG2 Attagene CIS-factorial TA basal promoter reporter; actives raise or lower the signal
Procedure, shortened: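 Cis-factorial format in HepG2: reporters report endogenous factors, not chimeric Gal4 fusions. After 24 h treatment, reporter transcripts were measured by RT-PCR-capillary electrophoresis fluorescence, analysed bidirectionally versus DMSO.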

[16] = ATG_TCF_b_cat_CIS: Attagene CIS-FACTORIAL HepG2 Assay for human T-Cell-Factor with beta-catenin (TCF/b-cat) (AID 2282965); details: HepG2 TCF/beta-catenin cis-reporter transcription, actives raise or lower the signal
Procedure, shortened: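 Measured: reporter mRNA in HepG2 transiently transfected with cis-promoter reporter units, 24 h after chemical addition. Fitting was bidirectional, DMSO as negative control.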

[17] = ATG_PBREM_CIS: Attagene CIS-FACTORIAL HepG2 Assay for human Phenobarbital-responsive Enhancer Module (PBREM) (AID 2282955); details: HepG2 PBREM cis-reporter, Attagene multiplexed transcription; actives raise or lower the signal
Procedure, shortened: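 After a 24 h incubation with test chemical, transfected HepG2 cells yield total RNA; reporter-specific RT-PCR products are fluorescently labelled, HpaI-digested and resolved by capillary electrophoresis against ROX size standards.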

[18] = ATG_MRE_CIS: Attagene CIS-FACTORIAL HepG2 Assay for human Metal Responsive Element (MRE) (AID 2282954); details: HepG2 MRE cis-reporter transcription, Attagene multiplex; actives raise or lower the signal
Procedure, shortened: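 After a 24 h chemical exposure, transiently transfected HepG2 cells yield RNA whose reporter sequences are amplified, FAM-labelled and sized by capillary electrophoresis. Curves are fitted bidirectionally relative to DMSO.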

[19] = ATG_Sox_CIS: Attagene CIS-FACTORIAL HepG2 Assay for human SRY-box transcription factor (SOX) (AID 2282960); details: HepG2 Attagene cis-factorial SOX reporter, mRNA; actives raise or lower the signal
Procedure, shortened: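 After 24 h of chemical treatment, transfected HepG2 reporter cells are lysed for total RNA. Transcript levels come from RT-PCR with labelled primer extension and capillary electrophoresis, analysed bidirectionally versus DMSO.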

Measured: AC50

CC[C@H]1CC[C@H](NCc2cc3c(cc2OC)[C@H]2C[C@H]2C(=O)N3C)[C@H](c2ccccc2)N1
active: [1] 69 µM | [2] 80.9 µM | [7] 71.5 µM | [9] 4.91 µM | [10] 75.6 µM | [12] 47.5 µM | [13] 36.6 µM | [16] 100 µM
inactive: [3] | [4] | [5] | [6] | [8] | [11] | [14] | [15]

C=CC(=C)CCC=C(C)C
active: [9] 18.8 µM
not listed: [10] | [18] | [19]
inactive: all other assays above

CC(C)=CCCC(C)CCO (centres undefined)
active: [5] 178 µM | [9] 26.6 µM | [16] 167 µM
not listed: [1] | [17] | [19]
inactive: all other assays above

O=P(OC(CCl)CCl)(OC(CCl)CCl)OC(CCl)CCl
inactive: [3] | [4] | [10] | [19] | [12] | [15]
active: [1] 153 µM | [2] 23.2 µM | [5] 36.3 µM | [6] 153 µM | [7] 151 µM | [8] 46.9 µM | [9] 0.371 µM | [13] 24.4 µM | [14] 188 µM | [16] 100 µM

NC(=O)NO
not listed: [5] | [10] | [18]
inactive: all other assays above

O=C1OC(=O)C2C3C=CC(C3)C12 (centres undefined)
not listed: [1] | [17]
inactive: all other assays above

O=C(O)CCN(C1(C(=O)NO)CCCC1)S(=O)(=O)c1ccc(Oc2ccc(F)cc2)cc1
not listed: [1] | [11] | [18]
inactive: all other assays above

Cc1ccc(S(=O)(=O)O)cc1C
not listed: [11] | [18] | [19]
inactive: all other assays above
